# Paper PMC7862700, “An all-to-all approach to the identification of sequence-specific readers for epigenetic DNA modifications on cytosine”
# Key:
# Experiment in all cases: DAPPL (digital affinity profiling via proximity ligation, sequencing); 10 mM Tris-HCl pH 7.5, 50 mM NaCl, 1 mM DTT, 4% glycerol, room temperature, 30 min; GST-TFs on glutathione beads, 16-mer random dsDNA library, 0.1% formaldehyde crosslink after washing; high values mean tight binding
# Settings in all cases: protein: recombinant; tags: N-terminal GST; dsDNA, one strand shown
# FLI1 = target: T1, FLI1 (Homo sapiens, UniProt Q01543 1-452)
# T1 sequence: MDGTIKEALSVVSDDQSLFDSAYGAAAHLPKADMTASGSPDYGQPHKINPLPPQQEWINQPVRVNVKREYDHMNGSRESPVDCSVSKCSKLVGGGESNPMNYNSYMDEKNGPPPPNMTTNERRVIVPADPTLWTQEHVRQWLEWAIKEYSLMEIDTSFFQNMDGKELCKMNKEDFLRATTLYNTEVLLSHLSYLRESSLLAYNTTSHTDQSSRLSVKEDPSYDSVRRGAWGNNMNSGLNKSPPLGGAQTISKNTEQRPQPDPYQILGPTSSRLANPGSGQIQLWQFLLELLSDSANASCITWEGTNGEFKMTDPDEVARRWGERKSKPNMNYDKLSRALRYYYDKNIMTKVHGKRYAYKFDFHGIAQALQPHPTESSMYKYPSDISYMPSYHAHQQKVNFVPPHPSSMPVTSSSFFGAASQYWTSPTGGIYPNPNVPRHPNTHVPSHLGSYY
# Summary of the method: (§1)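 GST fusions of human transcription factors were expressed in yeast and captured with glutathione beads. Once given DNA barcodes and pooled alongside a tag-only sample, they were incubated for 30 min at room temperature with 200 nmole of a random double-stranded 16-mer DNA library in Tris/NaCl/DTT/glycerol buffer, then washed, crosslinked (0.1% formaldehyde), proximity-ligated, PCR-amplified and sequenced on an Illumina NextSeq500. The binding signal of each hexamer is its read frequency for a factor divided by its frequency for the tag-only sample.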
# ELK1 = target: T2, ELK1 (Homo sapiens, UniProt P19419 1-428)
# T2 sequence: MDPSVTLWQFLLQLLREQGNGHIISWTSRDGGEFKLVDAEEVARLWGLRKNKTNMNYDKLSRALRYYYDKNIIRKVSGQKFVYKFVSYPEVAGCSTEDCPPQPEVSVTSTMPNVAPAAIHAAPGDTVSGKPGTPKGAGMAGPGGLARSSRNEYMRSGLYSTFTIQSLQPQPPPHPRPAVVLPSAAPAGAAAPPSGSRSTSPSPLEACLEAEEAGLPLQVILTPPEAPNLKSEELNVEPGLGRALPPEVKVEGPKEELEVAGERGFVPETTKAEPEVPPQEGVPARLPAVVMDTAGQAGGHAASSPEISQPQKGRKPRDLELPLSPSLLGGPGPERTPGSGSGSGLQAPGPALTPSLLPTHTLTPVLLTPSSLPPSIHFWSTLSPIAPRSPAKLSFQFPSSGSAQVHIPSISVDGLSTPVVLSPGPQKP
# Summary of the method: as §1
# GABPA = target: T3, GABPA (Homo sapiens, UniProt Q06546 1-454)
# T3 sequence: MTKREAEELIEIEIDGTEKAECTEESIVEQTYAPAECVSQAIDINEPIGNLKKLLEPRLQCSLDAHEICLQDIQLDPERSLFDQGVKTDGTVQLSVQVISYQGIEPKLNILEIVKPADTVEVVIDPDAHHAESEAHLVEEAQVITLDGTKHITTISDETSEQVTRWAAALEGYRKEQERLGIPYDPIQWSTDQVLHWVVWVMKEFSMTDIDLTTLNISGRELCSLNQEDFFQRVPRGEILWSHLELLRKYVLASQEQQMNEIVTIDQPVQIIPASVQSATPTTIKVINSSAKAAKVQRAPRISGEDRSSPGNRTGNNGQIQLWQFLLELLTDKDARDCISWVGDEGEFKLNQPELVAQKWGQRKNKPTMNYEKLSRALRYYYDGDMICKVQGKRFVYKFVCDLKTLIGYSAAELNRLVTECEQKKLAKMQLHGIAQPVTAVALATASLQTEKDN
# Summary of the method: as §1
# ERG = target: T4, ERG (Homo sapiens, UniProt P11308 1-479)
# T4 sequence: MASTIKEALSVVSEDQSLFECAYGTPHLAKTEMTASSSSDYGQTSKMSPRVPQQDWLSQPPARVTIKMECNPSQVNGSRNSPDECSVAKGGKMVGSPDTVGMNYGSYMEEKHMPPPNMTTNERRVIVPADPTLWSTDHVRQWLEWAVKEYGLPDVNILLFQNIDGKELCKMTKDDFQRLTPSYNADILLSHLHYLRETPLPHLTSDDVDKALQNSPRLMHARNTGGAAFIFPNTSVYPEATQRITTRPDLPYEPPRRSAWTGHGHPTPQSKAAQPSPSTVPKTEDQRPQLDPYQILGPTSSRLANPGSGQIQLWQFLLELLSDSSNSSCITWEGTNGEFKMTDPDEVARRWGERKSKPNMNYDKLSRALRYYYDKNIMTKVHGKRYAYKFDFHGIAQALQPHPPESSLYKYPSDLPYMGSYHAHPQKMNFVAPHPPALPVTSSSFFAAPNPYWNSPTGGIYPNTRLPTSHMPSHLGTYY
# Summary of the method: as §1
# ELF1 = ELF1 (Homo sapiens, UniProt P32519 1-619)
# Summary of the method: as §1
# EHF = target: T5, EHF (Homo sapiens, UniProt Q9NZC4 1-300)
# T5 sequence: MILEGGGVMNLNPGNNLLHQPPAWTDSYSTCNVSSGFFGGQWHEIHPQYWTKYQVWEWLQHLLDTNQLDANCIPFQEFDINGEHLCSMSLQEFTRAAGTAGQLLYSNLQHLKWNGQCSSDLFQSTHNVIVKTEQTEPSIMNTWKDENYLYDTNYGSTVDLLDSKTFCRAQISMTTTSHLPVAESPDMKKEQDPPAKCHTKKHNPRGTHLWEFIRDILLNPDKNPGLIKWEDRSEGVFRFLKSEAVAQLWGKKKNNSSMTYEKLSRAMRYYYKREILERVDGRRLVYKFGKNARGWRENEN
# Summary of the method: as §1
# SPI1 = SPI1 (Homo sapiens, UniProt P17947 1-270)
# Summary of the method: as §1
# SPIB = SPIB (Homo sapiens, UniProt Q01892 1-262)
# Summary of the method: as §1
# ELK3 = target: T6, ELK3 (Homo sapiens, UniProt P41970 1-407)
# T6 sequence: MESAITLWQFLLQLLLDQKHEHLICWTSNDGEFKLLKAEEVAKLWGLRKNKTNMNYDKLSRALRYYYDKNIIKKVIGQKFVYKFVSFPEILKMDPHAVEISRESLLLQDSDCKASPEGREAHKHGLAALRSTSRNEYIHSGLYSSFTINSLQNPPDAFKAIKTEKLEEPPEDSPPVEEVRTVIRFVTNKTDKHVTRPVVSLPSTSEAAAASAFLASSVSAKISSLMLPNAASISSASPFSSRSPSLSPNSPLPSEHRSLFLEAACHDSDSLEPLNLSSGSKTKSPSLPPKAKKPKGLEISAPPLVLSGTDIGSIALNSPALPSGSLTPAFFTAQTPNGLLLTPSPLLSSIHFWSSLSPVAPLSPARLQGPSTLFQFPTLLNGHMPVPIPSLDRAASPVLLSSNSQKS
# Summary of the method: as §1
# Chain of SPIB (Q01892 whole entry): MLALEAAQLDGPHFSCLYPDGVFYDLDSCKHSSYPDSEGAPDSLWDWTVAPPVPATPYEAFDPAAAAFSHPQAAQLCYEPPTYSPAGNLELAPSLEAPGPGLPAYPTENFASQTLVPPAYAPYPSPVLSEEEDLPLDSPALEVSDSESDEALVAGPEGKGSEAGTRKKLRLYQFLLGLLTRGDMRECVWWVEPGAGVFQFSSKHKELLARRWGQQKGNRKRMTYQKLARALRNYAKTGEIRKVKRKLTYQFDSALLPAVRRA
# Chain of ELF1 (P32519 whole entry): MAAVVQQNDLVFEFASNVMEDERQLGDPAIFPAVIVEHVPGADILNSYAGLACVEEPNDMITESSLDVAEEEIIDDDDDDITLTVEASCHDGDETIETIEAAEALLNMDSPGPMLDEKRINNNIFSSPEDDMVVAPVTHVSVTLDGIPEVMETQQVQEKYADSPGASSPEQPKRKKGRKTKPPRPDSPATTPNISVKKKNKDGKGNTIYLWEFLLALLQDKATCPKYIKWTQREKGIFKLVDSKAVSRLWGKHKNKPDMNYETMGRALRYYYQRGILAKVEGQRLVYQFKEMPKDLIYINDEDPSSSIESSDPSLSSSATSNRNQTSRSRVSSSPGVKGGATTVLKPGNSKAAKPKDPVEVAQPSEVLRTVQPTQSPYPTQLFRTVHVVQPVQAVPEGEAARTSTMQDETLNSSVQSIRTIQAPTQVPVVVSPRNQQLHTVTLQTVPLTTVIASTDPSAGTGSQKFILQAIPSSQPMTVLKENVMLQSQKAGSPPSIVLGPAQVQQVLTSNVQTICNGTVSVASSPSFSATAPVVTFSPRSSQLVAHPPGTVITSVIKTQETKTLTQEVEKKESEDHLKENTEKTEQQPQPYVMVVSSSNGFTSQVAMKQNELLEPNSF
Sequence,binding signal (FLI1),binding signal (ELK1),binding signal (GABPA),binding signal (ERG),binding signal (ELF1),binding signal (EHF),binding signal (SPI1),binding signal (SPIB),binding signal (ELK3)
CGAACA,"1.09 fold enrichment (6-mer frequency, TF over GST control)","1.08 fold enrichment (6-mer frequency, TF over GST control)","1.11 fold enrichment (6-mer frequency, TF over GST control)","1.11 fold enrichment (6-mer frequency, TF over GST control)","1.13 fold enrichment (6-mer frequency, TF over GST control)","1.14 fold enrichment (6-mer frequency, TF over GST control)","1.15 fold enrichment (6-mer frequency, TF over GST control)","1.19 fold enrichment (6-mer frequency, TF over GST control)","1.09 fold enrichment (6-mer frequency, TF over GST control)"
TTCTGT,"1.26 fold enrichment (6-mer frequency, TF over GST control)","1.3 fold enrichment (6-mer frequency, TF over GST control)","1.3 fold enrichment (6-mer frequency, TF over GST control)","1.27 fold enrichment (6-mer frequency, TF over GST control)","1.27 fold enrichment (6-mer frequency, TF over GST control)","1.25 fold enrichment (6-mer frequency, TF over GST control)","1.37 fold enrichment (6-mer frequency, TF over GST control)","1.22 fold enrichment (6-mer frequency, TF over GST control)","1.33 fold enrichment (6-mer frequency, TF over GST control)"
AATTTT,"1.24 fold enrichment (6-mer frequency, TF over GST control)","1.26 fold enrichment (6-mer frequency, TF over GST control)","1.27 fold enrichment (6-mer frequency, TF over GST control)","1.21 fold enrichment (6-mer frequency, TF over GST control)","1.22 fold enrichment (6-mer frequency, TF over GST control)","1.3 fold enrichment (6-mer frequency, TF over GST control)","1.3 fold enrichment (6-mer frequency, TF over GST control)","1.26 fold enrichment (6-mer frequency, TF over GST control)","1.19 fold enrichment (6-mer frequency, TF over GST control)"
TACAAC,"1.16 fold enrichment (6-mer frequency, TF over GST control)","1.17 fold enrichment (6-mer frequency, TF over GST control)","1.16 fold enrichment (6-mer frequency, TF over GST control)","1.14 fold enrichment (6-mer frequency, TF over GST control)","1.16 fold enrichment (6-mer frequency, TF over GST control)","1.14 fold enrichment (6-mer frequency, TF over GST control)","1.08 fold enrichment (6-mer frequency, TF over GST control)","1.18 fold enrichment (6-mer frequency, TF over GST control)","1.23 fold enrichment (6-mer frequency, TF over GST control)"
GTTTTA,"1.17 fold enrichment (6-mer frequency, TF over GST control)","1.05 fold enrichment (6-mer frequency, TF over GST control)","1.14 fold enrichment (6-mer frequency, TF over GST control)","1.07 fold enrichment (6-mer frequency, TF over GST control)","1.07 fold enrichment (6-mer frequency, TF over GST control)","1.11 fold enrichment (6-mer frequency, TF over GST control)","1.12 fold enrichment (6-mer frequency, TF over GST control)","1.16 fold enrichment (6-mer frequency, TF over GST control)","1.08 fold enrichment (6-mer frequency, TF over GST control)"
ATATGT,"1.09 fold enrichment (6-mer frequency, TF over GST control)","1.08 fold enrichment (6-mer frequency, TF over GST control)","1.16 fold enrichment (6-mer frequency, TF over GST control)","1.1 fold enrichment (6-mer frequency, TF over GST control)","1.2 fold enrichment (6-mer frequency, TF over GST control)","1.13 fold enrichment (6-mer frequency, TF over GST control)","1.09 fold enrichment (6-mer frequency, TF over GST control)","1.18 fold enrichment (6-mer frequency, TF over GST control)","1.14 fold enrichment (6-mer frequency, TF over GST control)"
TCCACT,"1.47 fold enrichment (6-mer frequency, TF over GST control)","1.52 fold enrichment (6-mer frequency, TF over GST control)","1.51 fold enrichment (6-mer frequency, TF over GST control)","1.54 fold enrichment (6-mer frequency, TF over GST control)","1.5 fold enrichment (6-mer frequency, TF over GST control)","1.36 fold enrichment (6-mer frequency, TF over GST control)","1.5 fold enrichment (6-mer frequency, TF over GST control)","1.39 fold enrichment (6-mer frequency, TF over GST control)","1.49 fold enrichment (6-mer frequency, TF over GST control)"
